Screening results (PubChem)
Shown are actives, neighbours in structure and some others; about 2.4% of the full set was active somewhere.
NOD2 RIPK2 PPI = blocks binding of human NOD2 to RIPK2; 360,000 tested, 0.38% active; O43353; AID 624267; CHO BLA complementation NOD2-RIPK2, CCF4 ratio; inhibition, % at 4.98 µM; in the data active means inhibition above about 21%
HTR2A ag = agonists of mouse serotonin 5-HT2A receptor (HTR2A). P35363. activation, % at 7.6 µM. CHO-K1 mHTR2A beta-arrestin complementation, luminescence; percent of 30 µM serotonin response. 360,000 tested, 0.66% active;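 active means activation above a run cutoff, the mean activation of all tested compounds plus 3 SD, cut at about 14% in these data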
Target sequence (P35363 whole entry, looked up): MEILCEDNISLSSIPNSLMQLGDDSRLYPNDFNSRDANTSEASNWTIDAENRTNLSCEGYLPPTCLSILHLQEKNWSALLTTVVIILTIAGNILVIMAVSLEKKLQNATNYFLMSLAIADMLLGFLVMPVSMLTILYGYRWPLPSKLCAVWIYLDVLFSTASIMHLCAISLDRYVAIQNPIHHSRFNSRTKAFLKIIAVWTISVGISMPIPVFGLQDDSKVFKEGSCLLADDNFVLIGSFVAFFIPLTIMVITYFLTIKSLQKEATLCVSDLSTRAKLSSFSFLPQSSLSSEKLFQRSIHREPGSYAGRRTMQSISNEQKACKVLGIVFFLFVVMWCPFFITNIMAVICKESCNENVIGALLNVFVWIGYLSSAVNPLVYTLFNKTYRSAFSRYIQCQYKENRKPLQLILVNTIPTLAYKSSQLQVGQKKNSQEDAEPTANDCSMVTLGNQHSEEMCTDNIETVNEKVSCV
TLR9-MyD88 block = inhibitors of human TLR9-MyD88 binding | Q9NR96+Q99836 | 340,000 tested, 0.21% active | inhibition, % at 4.98 µM | CHO BLA complementation TLR9-MyD88, CCF4 FRET ratio;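 active means inhibition above the mean over all tested compounds plus 3 SD, cut at about 21% in these data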
ANO1 activ = mouse TMEM16A channel activation, primary screen. Q8BHY3. HEK293 TMEM16A/YFP-H148Q/I152L, iodide quench fluorescence; stronger effect = lower value. B-score at 10 µM. 340,000 tested, 0.3% active;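 active means fluorescence-ratio B-score plate-corrected deviation score at least 3 library SD below zero, with starting fluorescence score within 5 deviations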;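 further: channel opened by trigger with iodide after compound preincubation; score built on the fluorescence ratio of max minus min over baseline; more negative score means more quench and so TMEM16A activation or potentiation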
TLR4 MyD88 comp = inhibitors of human TLR4-MyD88 binding. inhibition, % at 8.4 µM. 200,000 tested, 0.18% active. AID 861. HeLa CL3-4 TLR4/MyD88 BLA complementation, FRET ratio. O00206+Q99836; in the data active means inhibition above about 25%
ANO1 block = blocks the mouse calcium-activated chloride channel TMEM16A; 310,000 tested, 1.2% active; HEK293 TMEM16A/YFP iodide influx fluorescence, ionomycin; normalized B-score (activity score, 25-100; higher = stronger inhibition) at 10 µM;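 active means ratio plate-corrected score three or more library SD toward inhibition, starting fluorescence score within five deviations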;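 further: score derived from kinetic fluorescence span divided by baseline fluorescence per well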
OPRM1 ag = activates human mu opioid receptor in HTR2A counterscreen; shares compounds with HTR2A ag; U2OS OPRM1 beta-arrestin PathHunter, luminescence; DMSO 0%, DAMGO 9.3 µM 100%; activation, % at 9.3 µM; 2,300 tested, 5.3% active;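 active means mean activation above the mean of DMSO-only wells plus 3 SD, cut at about 0.5% in these data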
HTR2A ag conf = mouse HTR2A agonism confirmed; shares compounds with HTR2A ag; CHO-K1 PathHunter beta-arrestin recruitment, luminescence; DMSO 0%, 30 µM serotonin 100%; activation, % at 7.6 µM; 2,300 tested, 19% active;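 active means mean activation across triplicates above the hit threshold derived in the original primary screen, cut at about 15% in these data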
A number is an active result; ! = repeats disagree.

What do the screens show for `O=S1(=O)NCC2(CC2)CN1Cc1ccccc1`?
NOD2 RIPK2 PPI: inactive; HTR2A ag: inactive

What do the screens show for `CC[C@H](C)[C@@H]1NC(=O)[C@@H](CC(C)C)NC(=O)[C@H](C(C)C)NC(=O)[C@H]2CSSC[C@H](NC1=O)C(=O)N2`?
NOD2 RIPK2 PPI: inactive; HTR2A ag: 57; OPRM1 ag: 1.7; HTR2A ag conf: 41

How did Cc1cc(C)n2c(Br)c(CN3CC4CC(C3)c3cccc(=O)n3C4)nc2n1 (centres undefined) do in these assays?
NOD2 RIPK2 PPI: inactive; HTR2A ag: 22; TLR9-MyD88 block: inactive; ANO1 activ: inactive; TLR4 MyD88 comp: inactive; ANO1 block: inactive; OPRM1 ag: inactive; HTR2A ag conf: inactive

What do the screens show for `CCCCn1c(O)c(C(=O)/C=C/c2ccc3c(c2)OCO3)c(=O)[nH]c1=O`?
NOD2 RIPK2 PPI: inactive; HTR2A ag: 27; TLR9-MyD88 block: inactive; ANO1 activ: inactive; ANO1 block: inactive; OPRM1 ag: inactive; HTR2A ag conf: inactive

How did COc1ccc(CCNCc2cccn2C)cc1OC do in these assays?
NOD2 RIPK2 PPI: inactive; HTR2A ag: 25; TLR9-MyD88 block: inactive; ANO1 activ: inactive; ANO1 block: inactive; OPRM1 ag: inactive; HTR2A ag conf: inactive

What do the screens show for `C[C@H](N)CN1CCc2ccc(Br)cc21`?
NOD2 RIPK2 PPI: inactive; HTR2A ag: 49; TLR9-MyD88 block: inactive; ANO1 activ: inactive; ANO1 block: inactive; OPRM1 ag: inactive; HTR2A ag conf: 36

What do the screens show for `COc1ccc(CCNCc2sccc2C)cc1OC`?
NOD2 RIPK2 PPI: inactive; HTR2A ag: 32; TLR9-MyD88 block: inactive; ANO1 activ: inactive; TLR4 MyD88 comp: inactive; ANO1 block: inactive; OPRM1 ag: inactive; HTR2A ag conf: inactive

How did Clc1cccc(N2CCNCC2)n1 do in these assays?
NOD2 RIPK2 PPI: inactive; HTR2A ag: 39; TLR9-MyD88 block: inactive; ANO1 activ: inactive; TLR4 MyD88 comp: inactive; ANO1 block: inactive; OPRM1 ag: inactive; HTR2A ag conf: 24

How did Clc1cccc(CNCCc2c[nH]c3ccccc23)c1 do in these assays?
NOD2 RIPK2 PPI: inactive; HTR2A ag: 42; TLR9-MyD88 block: inactive; ANO1 activ: inactive; ANO1 block: inactive; OPRM1 ag: inactive; HTR2A ag conf: 19

What do the screens show for `COc1ccc(CCNCc2ccc(C)s2)cc1OC`?
NOD2 RIPK2 PPI: inactive; HTR2A ag: 16; TLR9-MyD88 block: inactive; ANO1 activ: inactive; TLR4 MyD88 comp: inactive; ANO1 block: inactive; OPRM1 ag: inactive; HTR2A ag conf: inactive

What do the screens show for `CSCCC(c1nnnn1C1CCCC1)N1CCC2(CC1)C(=O)NCN2c1ccccc1` (centres undefined)?
NOD2 RIPK2 PPI: inactive; HTR2A ag: inactive

Results for COc1ccc2nc(NC3=NCCN3)sc2c1 ?
NOD2 RIPK2 PPI: inactive; HTR2A ag: inactive; TLR9-MyD88 block: inactive; ANO1 activ: inactive; TLR4 MyD88 comp: inactive; ANO1 block: inactive

Results for CC12CC3CC(C)(C1)CC(N)(C3)C2 ?
NOD2 RIPK2 PPI: inactive; HTR2A ag: 18!; TLR9-MyD88 block: inactive; ANO1 activ: inactive; ANO1 block: inactive; OPRM1 ag: inactive; HTR2A ag conf: inactive

How did Cc1c(CC(=O)N2C[C@H]3C[C@@H](C2)c2cccc(=O)n2C3)c(=O)oc2cc(O)c(Cl)cc12 do in these assays?
NOD2 RIPK2 PPI: inactive; HTR2A ag: inactive; TLR9-MyD88 block: inactive; ANO1 activ: inactive; ANO1 block: inactive

Results for COc1ccc(-c2nn(CCC#N)cc2C(=O)Nc2ccccc2Cl)cc1 ?
NOD2 RIPK2 PPI: inactive; HTR2A ag: inactive; TLR9-MyD88 block: inactive; ANO1 activ: inactive; ANO1 block: inactive

Results for O=P1(Nc2ccc(F)cc2)COc2ccccc2OC1 ?
NOD2 RIPK2 PPI: inactive; HTR2A ag: inactive; TLR9-MyD88 block: inactive; ANO1 activ: inactive; TLR4 MyD88 comp: inactive; ANO1 block: inactive
